Molecules are shown by their SMILES.

The assay relates to UCD52 (cells of a triple-negative basal-like breast cancer xenograft). The assay is described as follows: cell viability of combination (% of vehicle); higher = less cytotoxic. Particulars: 1 µM; 72 h; partner dose: 10 nM. How it is done:
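PDX cells were treated for 72 h with each drug at 1 µM plus afatinib (10 nM; 1 µM for WHIM30). Luciferase viability is expressed as percent of vehicle.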
Turning to `Nc1ccn(C2OC(CO)C(O)C2O)c(=O)n1` (stereo not given) [Cytarabine] + CN(C)C/C=C/C(=O)Nc1cc2c(Nc3ccc(F)c(Cl)c3)ncnc2cc1O[C@H]1CCOC1 [Afatinib], the “cell viability of combination” value turned out to be 65.7.
For the molecule `Cc1cc(Nc2ncc(Cl)c(Nc3ccccc3S(=O)(=O)C(C)C)n2)c(OC(C)C)cc1C1CCNCC1` + CN(C)C/C=C/C(=O)Nc1cc2c(Nc3ccc(F)c(Cl)c3)ncnc2cc1O[C@H]1CCOC1 [Afatinib], the “cell viability of combination” value was 28.7.
Take `COc1cccc2c1C(=O)c1c(O)c3c(c(O)c1C2=O)CC(O)(C(=O)CO)CC3OC1CC(N)C(O)C(C)O1` (stereo not given) [Doxorubicin] + CN(C)C/C=C/C(=O)Nc1cc2c(Nc3ccc(F)c(Cl)c3)ncnc2cc1O[C@H]1CCOC1 [Afatinib]: the “cell viability of combination” value turned out to be 28.5.
In the case of `COc1ncc(-c2ccc3nccc(-c4ccnnc4)c3c2)cc1NS(=O)(=O)c1ccc(F)cc1F` + CN(C)C/C=C/C(=O)Nc1cc2c(Nc3ccc(F)c(Cl)c3)ncnc2cc1O[C@H]1CCOC1 [Afatinib], the “cell viability of combination” value was 15.8.
As for `CCOC(=O)C1=C(COCCN)NC(C)=C(C(=O)OC)C1c1ccccc1Cl.O=S(=O)(O)c1ccccc1` (stereo not given) [Amlodipine Besylate] + CN(C)C/C=C/C(=O)Nc1cc2c(Nc3ccc(F)c(Cl)c3)ncnc2cc1O[C@H]1CCOC1 [Afatinib], the “cell viability of combination” value was found to be 83.6.
As for `CC(C)CC(NC(=O)C(CCc1ccccc1)NC(=O)CN1CCOCC1)C(=O)NC(Cc1ccccc1)C(=O)NC(CC(C)C)C(=O)C1(C)CO1` (stereo not given) [Carfilzomib (PR-171)] + CN(C)C/C=C/C(=O)Nc1cc2c(Nc3ccc(F)c(Cl)c3)ncnc2cc1O[C@H]1CCOC1 [Afatinib], the “cell viability of combination” value came out at 13.1.
With `CC1CC(=O)NN=C1c1ccc(NN=C(C#N)C#N)cc1` (stereo not given) [Levosimendan] + CN(C)C/C=C/C(=O)Nc1cc2c(Nc3ccc(F)c(Cl)c3)ncnc2cc1O[C@H]1CCOC1 [Afatinib], the “cell viability of combination” value was found to be 75.
Consider `C=C1C(=CC=C2CCCC3(C)C2CCC3C(C)C=CC(C)C(C)C)CC(O)CC1O` (stereo not given) [Doxercalciferol] + CN(C)C/C=C/C(=O)Nc1cc2c(Nc3ccc(F)c(Cl)c3)ncnc2cc1O[C@H]1CCOC1 [Afatinib], for which the “cell viability of combination” value amounted to 47.6.
As for `COC(=O)C1=C(C)NC(C)=C(C(=O)OCCN(C)Cc2ccccc2)C1c1cccc([N+](=O)[O-])c1.Cl` (stereo not given) [Nicardipine HCl] + CN(C)C/C=C/C(=O)Nc1cc2c(Nc3ccc(F)c(Cl)c3)ncnc2cc1O[C@H]1CCOC1 [Afatinib], the “cell viability of combination” value came out at 69.6.
In the case of `N.N.O=C([O-])C1(C(=O)[O-])CCC1.[Pt+2]` [Carboplatin] + CN(C)C/C=C/C(=O)Nc1cc2c(Nc3ccc(F)c(Cl)c3)ncnc2cc1O[C@H]1CCOC1 [Afatinib], the “cell viability of combination” value came out at 68.6.
For `CNC(=O)c1cc(Oc2ccc(NC(=O)Nc3ccc(Cl)c(C(F)(F)F)c3)cc2)ccn1.Cc1ccc(S(=O)(=O)O)cc1` [Sorafenib Tosylate] + CN(C)C/C=C/C(=O)Nc1cc2c(Nc3ccc(F)c(Cl)c3)ncnc2cc1O[C@H]1CCOC1 [Afatinib], the “cell viability of combination” value amounted to 42.3.
Regarding `Cl.O.O=C1Cc2cc(CCN3CCN(c4nsc5ccccc45)CC3)c(Cl)cc2N1` [Ziprasidone hydrochloride monohydrate] + CN(C)C/C=C/C(=O)Nc1cc2c(Nc3ccc(F)c(Cl)c3)ncnc2cc1O[C@H]1CCOC1 [Afatinib], the “cell viability of combination” value was determined as 70.3.
`Cc1nc(NC(=O)N2CCCC2C(N)=O)sc1-c1ccnc(C(C)(C)C(F)(F)F)c1` (stereo not given) + CN(C)C/C=C/C(=O)Nc1cc2c(Nc3ccc(F)c(Cl)c3)ncnc2cc1O[C@H]1CCOC1 [Afatinib]: the “cell viability of combination” value came to 43.4.
Turning to `O=C(O)CO.[NH2-].[NH2-].[Pt+2]` [Nedaplatin] + CN(C)C/C=C/C(=O)Nc1cc2c(Nc3ccc(F)c(Cl)c3)ncnc2cc1O[C@H]1CCOC1 [Afatinib], the “cell viability of combination” value was found to be 82.6.
In the case of `CC(=O)C1(O)Cc2c(O)c3c(c(O)c2C(OC2CC(N)C(O)C(C)O2)C1)C(=O)c1ccccc1C3=O.Cl` (stereo not given) [Idarubicin HCl] + CN(C)C/C=C/C(=O)Nc1cc2c(Nc3ccc(F)c(Cl)c3)ncnc2cc1O[C@H]1CCOC1 [Afatinib], the “cell viability of combination” value amounted to 24.3.
`CN(C)CC=CC(=O)Nc1cc2c(Nc3ccc(F)c(Cl)c3)ncnc2cc1OC1CCOC1` (stereo not given) [Afatinib (BIBW2992)] + CN(C)C/C=C/C(=O)Nc1cc2c(Nc3ccc(F)c(Cl)c3)ncnc2cc1O[C@H]1CCOC1 [Afatinib]: the “cell viability of combination” value is 21.3.
Turning to `COc1ccccc1OCCNCC(O)COc1cccc2[nH]c3ccccc3c12` (stereo not given) [Carvedilol] + CN(C)C/C=C/C(=O)Nc1cc2c(Nc3ccc(F)c(Cl)c3)ncnc2cc1O[C@H]1CCOC1 [Afatinib], the “cell viability of combination” value amounted to 59.2.
Consider `CCOc1cc2ncc(C#N)c(Nc3ccc(F)c(Cl)c3)c2cc1NC(=O)C=CCN(C)C` [Pelitinib (EKB-569)] + CN(C)C/C=C/C(=O)Nc1cc2c(Nc3ccc(F)c(Cl)c3)ncnc2cc1O[C@H]1CCOC1 [Afatinib], for which the “cell viability of combination” value was 28.6.
Turning to `COc1cc2nccc(Oc3ccc(NC(=O)Nc4cc(C)on4)c(Cl)c3)c2cc1OC` [Tivozanib (AV-951)] + CN(C)C/C=C/C(=O)Nc1cc2c(Nc3ccc(F)c(Cl)c3)ncnc2cc1O[C@H]1CCOC1 [Afatinib], the “cell viability of combination” value came out at 40.2.
Regarding `C1=C\COCc2cc(ccc2OCCN2CCCC2)Nc2nccc(n2)-c2cccc(c2)COC/1` [Pacritinib] + CN(C)C/C=C/C(=O)Nc1cc2c(Nc3ccc(F)c(Cl)c3)ncnc2cc1O[C@H]1CCOC1 [Afatinib], the “cell viability of combination” value is 47.9.
For the molecule `CN(C)CC=CC(=O)Nc1cc2c(Nc3ccc(F)c(Cl)c3)ncnc2cc1OC1CCOC1.O=C(O)C=CC(=O)O.O=C(O)C=CC(=O)O` (stereo not given) [Afatinib dimaleate] + CN(C)C/C=C/C(=O)Nc1cc2c(Nc3ccc(F)c(Cl)c3)ncnc2cc1O[C@H]1CCOC1 [Afatinib], the “cell viability of combination” value came to 24.5.
`CNC(=O)c1cc(Oc2ccc(NC(=O)Nc3ccc(Cl)c(C(F)(F)F)c3)c(F)c2)ccn1` [Regorafenib] + CN(C)C/C=C/C(=O)Nc1cc2c(Nc3ccc(F)c(Cl)c3)ncnc2cc1O[C@H]1CCOC1 [Afatinib]: the “cell viability of combination” value was determined as 55.9.
On to `O=C(O)c1cc(O)c(O)c(O)c1` [Gallic acid] + CN(C)C/C=C/C(=O)Nc1cc2c(Nc3ccc(F)c(Cl)c3)ncnc2cc1O[C@H]1CCOC1 [Afatinib], for which the “cell viability of combination” value worked out at 73.6.
As to `Clc1ccc(COC(Cn2ccnc2)c2ccc(Cl)cc2Cl)c(Cl)c1.O=[N+]([O-])O` (stereo not given) [Miconazole Nitrate] + CN(C)C/C=C/C(=O)Nc1cc2c(Nc3ccc(F)c(Cl)c3)ncnc2cc1O[C@H]1CCOC1 [Afatinib], the “cell viability of combination” value was found to be 76.3.
For the molecule `CC(Oc1cc(-c2cnn(C3CCNCC3)c2)cnc1N)c1c(Cl)ccc(F)c1Cl` [(R)-Crizotinib] + CN(C)C/C=C/C(=O)Nc1cc2c(Nc3ccc(F)c(Cl)c3)ncnc2cc1O[C@H]1CCOC1 [Afatinib], the “cell viability of combination” value is 48.3.
For the molecule `CC1(C)CCC(c2ccc(Cl)cc2)=C(CN2CCN(c3ccc(C(=O)NS(=O)(=O)c4ccc(NC(CCN5CCOCC5)CSc5ccccc5)c(S(=O)(=O)C(F)(F)F)c4)cc3)CC2)C1` (stereo not given) [ABT-263 (Navitoclax)] + CN(C)C/C=C/C(=O)Nc1cc2c(Nc3ccc(F)c(Cl)c3)ncnc2cc1O[C@H]1CCOC1 [Afatinib], the “cell viability of combination” value was 38.
As to `CS(=O)(=O)CCNCc1ccc(-c2ccc3ncnc(Nc4ccc(OCc5cccc(F)c5)c(Cl)c4)c3c2)o1.Cc1ccc(S(=O)(=O)O)cc1.Cc1ccc(S(=O)(=O)O)cc1` [Lapatinib Ditosylate] + CN(C)C/C=C/C(=O)Nc1cc2c(Nc3ccc(F)c(Cl)c3)ncnc2cc1O[C@H]1CCOC1 [Afatinib], the “cell viability of combination” value turned out to be 41.5.
Turning to `CCC(NC(=O)C(C)NC)C(=O)N1CC(O)CC1Cc1c(-c2[nH]c3cc(F)ccc3c2CC2CC(O)CN2C(=O)C(CC)NC(=O)C(C)NC)[nH]c2cc(F)ccc12` (stereo not given) + CN(C)C/C=C/C(=O)Nc1cc2c(Nc3ccc(F)c(Cl)c3)ncnc2cc1O[C@H]1CCOC1 [Afatinib], the “cell viability of combination” value was determined as 53.5.
Consider `COc1ccc2cc1Oc1ccc(cc1)CC1c3c(cc4c(c3Oc3cc5c(cc3OC)CCN(C)C5C2)OCO4)CCN1C` (stereo not given) [Cepharanthine] + CN(C)C/C=C/C(=O)Nc1cc2c(Nc3ccc(F)c(Cl)c3)ncnc2cc1O[C@H]1CCOC1 [Afatinib], for which the “cell viability of combination” value came out at 40.1.
For `Cl.OC(c1cc(C(F)(F)F)nc2c(C(F)(F)F)cccc12)C1CCCCN1` (stereo not given) [Mefloquine hydrochloride] + CN(C)C/C=C/C(=O)Nc1cc2c(Nc3ccc(F)c(Cl)c3)ncnc2cc1O[C@H]1CCOC1 [Afatinib], the “cell viability of combination” value stood at 50.3.
With `Cn1cnc2c(F)c(Nc3ccc(Br)cc3F)c(C(=O)NOCCO)cc21` + CN(C)C/C=C/C(=O)Nc1cc2c(Nc3ccc(F)c(Cl)c3)ncnc2cc1O[C@H]1CCOC1 [Afatinib], the “cell viability of combination” value amounted to 54.
`Oc1c(Cl)cc(Cl)c2cccnc12` [Chloroxine] + CN(C)C/C=C/C(=O)Nc1cc2c(Nc3ccc(F)c(Cl)c3)ncnc2cc1O[C@H]1CCOC1 [Afatinib]: the “cell viability of combination” value was 75.4.
`C=CC(=O)N1CCC(Oc2cc3c(Nc4ccc(Cl)c(Cl)c4F)ncnc3cc2OC)CC1` [Poziotinib] + CN(C)C/C=C/C(=O)Nc1cc2c(Nc3ccc(F)c(Cl)c3)ncnc2cc1O[C@H]1CCOC1 [Afatinib]: the “cell viability of combination” value is 27.6.
Take `CCN(CC)CCCC(C)Nc1ccnc2cc(Cl)ccc12.O=P(O)(O)O.O=P(O)(O)O` (stereo not given) [Chloroquine diphosphate] + CN(C)C/C=C/C(=O)Nc1cc2c(Nc3ccc(F)c(Cl)c3)ncnc2cc1O[C@H]1CCOC1 [Afatinib]: the “cell viability of combination” value was 48.5.
Under `CO[C@@]12[C@H](COC(N)=O)C3=C(C(=O)C(C)=C(N)C3=O)N1C[C@@H]1N[C@@H]12` [Mitomycin C] + CN(C)C/C=C/C(=O)Nc1cc2c(Nc3ccc(F)c(Cl)c3)ncnc2cc1O[C@H]1CCOC1 [Afatinib] stands 58.4; under `CC1(C)Cc2c(-c3ccccc3)c(-c3ccc(Cl)cc3)c(CC(=O)O)n2C1` [Licofelone] + CN(C)C/C=C/C(=O)Nc1cc2c(Nc3ccc(F)c(Cl)c3)ncnc2cc1O[C@H]1CCOC1 [Afatinib], 72.7; under `COC1=C(OC)C(=O)C(CCCCCCCCCCO)=C(C)C1=O` [Idebenone] + CN(C)C/C=C/C(=O)Nc1cc2c(Nc3ccc(F)c(Cl)c3)ncnc2cc1O[C@H]1CCOC1 [Afatinib], 62.7.
`C=C(c1ccc(C(=O)O)cc1)c1cc2c(cc1C)C(C)(C)CCC2(C)C` [Bexarotene] + CN(C)C/C=C/C(=O)Nc1cc2c(Nc3ccc(F)c(Cl)c3)ncnc2cc1O[C@H]1CCOC1 [Afatinib]: the “cell viability of combination” value turned out to be 82.4.
The figure for `Clc1ccc(COC(Cn2ccnc2)c2ccc(Cl)cc2Cl)cc1.O=[N+]([O-])O` (stereo not given) [Econazole nitrate] + CN(C)C/C=C/C(=O)Nc1cc2c(Nc3ccc(F)c(Cl)c3)ncnc2cc1O[C@H]1CCOC1 [Afatinib] is 62.2; for `CCCSc1nc(NC2CC2c2ccc(F)c(F)c2)c2nnn(C3CC(OCCO)C(O)C3O)c2n1` (stereo not given) [Ticagrelor] + CN(C)C/C=C/C(=O)Nc1cc2c(Nc3ccc(F)c(Cl)c3)ncnc2cc1O[C@H]1CCOC1 [Afatinib] it is 72.2.
